Screens: PubChem, The Scripps Research Institute Molecular Screening Center
TbREL1 inh: TbREL1 inhibition, primary screen; P86926; TbREL1 RNA ligation, FRET fluorescence; inhibition, % at 9.66 µM; actives 0.49% (n = 89,000);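 active = inhibition above the mean inhibition across all screened compounds plus 3 SD, cut at about 11% in these data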;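 note: 0% = plate median of test wells and 100% = NSC42067 control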
Target sequence (P86926 whole entry, looked up): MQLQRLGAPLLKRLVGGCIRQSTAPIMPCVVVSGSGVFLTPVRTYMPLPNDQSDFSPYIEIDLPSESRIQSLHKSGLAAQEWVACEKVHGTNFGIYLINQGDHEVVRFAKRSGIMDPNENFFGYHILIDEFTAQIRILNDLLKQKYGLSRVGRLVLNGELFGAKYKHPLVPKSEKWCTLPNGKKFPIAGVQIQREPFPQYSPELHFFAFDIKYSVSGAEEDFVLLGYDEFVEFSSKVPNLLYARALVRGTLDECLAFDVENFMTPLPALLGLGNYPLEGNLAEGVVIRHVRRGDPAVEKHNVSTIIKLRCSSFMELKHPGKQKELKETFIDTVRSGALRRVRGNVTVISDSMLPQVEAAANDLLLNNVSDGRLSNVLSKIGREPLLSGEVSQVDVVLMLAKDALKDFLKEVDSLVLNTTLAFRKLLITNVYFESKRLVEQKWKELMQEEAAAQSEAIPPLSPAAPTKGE
TbREL1 conf: TbREL1 inhibition, confirmation; shares compounds with TbREL1 inh; actives 37% (n = 390); AID 1117282; inhibition, % at 9.66 µM; TbREL1 RNA ligation, FRET fluorescence;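 active = mean inhibition across replicates above a set limit taken from the earlier primary screen, cut at about 11% in these data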;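 note: 0% = REL1 with substrate and DMSO and 100% = REL1 plus control inhibitor NSC42067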
* marks the source's active call; other numbers are inactive results. The entries come from a sample that favours hits as a whole.

SMILES | TbREL1 inh | others
O=C(CSc1nnc(-c2cccs2)o1)Nc1cc(Cl)cc(Cl)c1 | 3
O=C(OC1CC2CCC(C1)[N+]21CCCC1)C(O)(c1ccccc1)c1ccccc1 (stereo not drawn) | 0
CC(C)C[C@H]1COc2cc(Br)ccc2S(=O)(=O)N1Cc1ccc(Cl)cc1 | 1
O=C1c2ccccc2-c2nccnc21 | -1
COc1cccc(C(=O)NCCCNC(=O)c2ccco2)c1 | 5
O=C(CN1CCOCC1)Nc1ccc2c(c1)OC(F)(F)O2 | 4
O=C(CCc1c[nH]c2ccccc12)Nc1ccc(Nc2cccnc2)c(Br)c1 | 2
C=CCN1C(=O)[C@H](CC(=O)NCc2ccccc2)[C@@]2(C(=O)OCC)CCCC=C12 | -3
COc1cccc(NC(=O)CSc2nnc(-c3ccco3)c(-c3ccco3)n2)c1 | 11* | TbREL1 conf=5
COCc1cc(N2CCNC[C@H]2C)ccc1N1CCS(=O)(=O)CC1 | 4
Nn1c(SCC(=O)Nc2nccs2)nnc1-c1cc(-c2ccccc2)n[nH]1 | -1
O=C(c1sc2cc([N+](=O)[O-])ccc2c1Cl)N1CCCCC1 | 0
CCCCNC(=O)C[C@H]1C[C@@]2(C(=O)OC)C(=C[C@H](C3CCCC3)O[C@@H]2C)N(Cc2ccc(Cl)cc2Cl)C1=O | 3
Cc1c(P(=S)(c2ccccc2)c2ccccc2)[n+]2ccccc2n1C/C=C/c1ccccc1 | 14* | TbREL1 conf=22*
Cc1onc(C(=O)N2CCN(C(c3ccccc3)c3ccccc3)CC2)c1Br | 0
O=C(CN1CCN(Cc2ccccc2)CC1)N/N=C\c1c2ccccc2cc2ccccc12 | -2
COC(=O)C1=C(C)N(Cc2ccc(C(F)(F)F)cc2)C(=NCc2ccccc2C(F)(F)F)NC1c1ccccc1C(F)(F)F (stereo not drawn) | 17* | TbREL1 conf=23*
Nc1cc(S(=O)(=O)O)cc([N+](=O)[O-])c1O | 21* | TbREL1 conf=59*
O=c1c([N+](=O)[O-])c(Cl)c2ccccc2n1Cc1ccccc1 | 17* | TbREL1 conf=1
COc1cc(C(=O)N2CCN(S(=O)(=O)c3cc(C)ccc3C)CC2)ccc1OCC(=O)N1CCOCC1 | 7
O=C(Nc1nc(-c2ccco2)c(-c2ccco2)s1)c1cnccn1 | 20* | TbREL1 conf=3
COc1ccc(CN2C(=O)c3cccnc3C2Nc2cc(Cl)ccc2OC)cc1 (stereo not drawn) | 32* | TbREL1 conf=41*
COc1cc(CN(CCN(C)C)Cc2ccccc2)ccc1OCc1ccccc1 | 16* | TbREL1 conf=12*
CCCCCCc1ccc(NC(=O)[C@@H]2CC=C[C@@H]3CCN(Cc4ccccc4)C(=O)[C@@H]32)cc1 | 1
Oc1ccc(CNc2cccc(F)c2)c2cccnc12 | 11
SMILES | TbREL1 inh | others
Cc1cc(=O)c(C(=O)O)nn1-c1ccccc1[N+](=O)[O-] | 1
O=C(NC1CCCC1)C1CCN(S(=O)(=O)c2cccc3cccnc23)CC1 | -1
COc1ccc(C(=O)N2CCn3c2nc2ccccc23)cc1 | 0
O=c1cc(N2CCN(c3cccc(C(F)(F)F)c3)CC2)[nH]c(=O)n1-c1ccccc1 | -4
CCOc1ccccc1NC(=O)NNC(=O)CCn1nc(C)c([N+](=O)[O-])c1C | 7
CC(=O)C1=C(C)N(Cc2ccc(Cl)cc2)C(=S)NC1c1ccc(Cl)cc1 (stereo not drawn) | 3
O=C(CSc1nnc(-c2ccncc2)n1-c1ccc(Cl)cc1)c1ccc(Cl)c(Cl)c1 | 0
CCCC(=O)Nc1nnc(SCC)s1 | 3
COc1cccc(C(=O)N2CCn3c2nc2ccccc23)c1 | 12* | TbREL1 conf=7
Cc1nc2ccc(S(=O)(=O)NCC(=O)N(C)Cc3ccccc3F)cc2s1 | 1
O=S(=O)(c1cccs1)N1CCN(c2ccccc2)CC1 | 16* | TbREL1 conf=3
CCCC[C@H]1C2CC(OC(=O)Nc3ccc(C#N)cc3)C(C2)[C@H]2CCCCN21 (stereo partly drawn) | 11* | TbREL1 conf=4
N#Cc1ccccc1S(=O)(=O)N1CCN(CC(O)CN2CCOCC2)CC1 (stereo not drawn) | 20* | TbREL1 conf=11
C[C@H]1[C@@H](OC(=O)Nc2cccc(Cl)c2)CC[C@@]23CCCN2C(=O)CCC[C@@H]13 | -6
CCCOc1ccc(F)cc1-c1cc(C(=O)NC(C)C)[nH]n1 | 3
COc1ccc(NC(=O)c2ccc(-c3ccc([N+](=O)[O-])cc3)o2)cc1 | -1
O=C(O)CC(C(=O)O)N1C(=O)/C(=C/c2ccc(-c3nc4ccccc4s3)o2)SC1=S (stereo not drawn) | 84*
O=C(NC1CCCc2c1cnn2-c1ccc(F)cc1F)c1ccccc1 (stereo not drawn) | 2
O=C(O)c1cccc(NS(=O)(=O)c2cccc3cccnc23)c1 | 0
CCOc1ccc(NC(=O)CSc2nnc(-c3n[nH]c4c3CCC4)n2N)cc1 | 0
CNC(=O)CCc1nc(-c2ccc(C(C)C)cc2)no1 | -3
O=C(NN1C(=O)CSC1=S)C(=O)NN1C(=O)CSC1=S | 38* | TbREL1 conf=19*
COc1ccc(-c2nnc(SCC(=O)Nc3ccc(S(=O)(=O)Nc4nccs4)cc3)n2-c2ccc(OC)cc2)cc1 | -5
O=c1cc(N2CCN(c3cccc(Cl)c3Cl)CC2)[nH]c(=O)n1C1CCCCC1 | -2
O=C(C1CCN(c2ncnc3c2sc2cccc(F)c23)CC1)N1CCCCC1 | 7
SMILES | TbREL1 inh | others
COc1cccc(C(=O)NCCS(=O)(=O)NCc2ccc(Cl)cc2)c1 | -1
NC(=O)c1ccc2nc(NC(=O)c3ccc(N)cc3)sc2c1 | 4
COC(=O)[C@]12C[C@H](CC(=O)NCc3cccc4ccccc34)C(=O)N(CCc3ccc(OC)c(OC)c3)C1=C[C@H](C(C)C)O[C@@H]2C1CC1 | 0
C[C@H]1[C@@H](NC(=O)c2cccc(N(C)C)c2)CC[C@@]23CCCN2C(=O)CCC[C@@H]13 | -10
CN(C)c1cccc(-c2cnc(N3CCC(C(N)=O)CC3)s2)c1 | -7
CN(Cc1ccco1)C(=O)c1cccc2c1C(=O)N(Cc1cccnc1)C2 | -1
Cc1cccc(NC(=O)C2CCN(c3nnc(-n4cccc4)s3)CC2)c1C | -4
Cc1c(C(=O)NCc2ccccc2C(F)(F)F)sc(=O)n1Cc1cccc(C(F)(F)F)c1 | 2
COc1cc(CNC(=O)C2CC2)ccc1OCc1ccccc1 | -1
O=c1cc2oc3cc(O)c(O)cc3c(-c3ccccc3[N+](=O)[O-])c-2cc1O | 21* | TbREL1 conf=26*
COC(=O)C1=C(C)N(Cc2ccc(F)cc2)C(=S)NC1c1cccc(Br)c1 (stereo not drawn) | 3
COC(=O)[C@]12C[C@H](CC(=O)N3CCN(C(=O)c4ccco4)CC3)C(=O)N(Cc3ccc4c(c3)OCO4)C1=C[C@H](C(C)C)O[C@@H]2C1CC1 | 2
Cc1n[nH]c(C)c1S(=O)(=O)NCCc1ccccc1F | 0
COc1ccc(-c2cc(NC(=O)Cc3c[nH]c4ccccc34)ccc2Nc2cccnc2)cc1F | 2
CCOc1ccc(C=Nn2c(-c3cccc(OC(C)C)c3)n[nH]c2=S)cc1 | -5
O=C(NC(C(=O)N1CCCC1C(=O)NC1CCCC1)c1ccccc1)c1cccs1 (stereo not drawn) | -3
